# Assay results: PubChem BioAssay AID485294 (National Center for Advancing Translational Sciences (NCATS), 2010)
# The whole screen tested about 370,000 compounds, of which about 150 (0.041%) were called active. Not shown: some 14% with an inconclusive outcome. What follows is part of a selection rich in actives, with near analogues and random picks from the rest. Unmarked numbers belong to inactive results. The call rests on the fitted dose curve; in most records, active means well fitted inhibition curve with a large enough effect; inconclusive means small, poorly fitted or top-dose-only effect; inactive means flat fitted curve, though single readings scatter.
# Biological target: Beta-lactamase (Escherichia coli (strain K12)) (UniProt P00811)
# Sequence (P00811 whole entry, looked up): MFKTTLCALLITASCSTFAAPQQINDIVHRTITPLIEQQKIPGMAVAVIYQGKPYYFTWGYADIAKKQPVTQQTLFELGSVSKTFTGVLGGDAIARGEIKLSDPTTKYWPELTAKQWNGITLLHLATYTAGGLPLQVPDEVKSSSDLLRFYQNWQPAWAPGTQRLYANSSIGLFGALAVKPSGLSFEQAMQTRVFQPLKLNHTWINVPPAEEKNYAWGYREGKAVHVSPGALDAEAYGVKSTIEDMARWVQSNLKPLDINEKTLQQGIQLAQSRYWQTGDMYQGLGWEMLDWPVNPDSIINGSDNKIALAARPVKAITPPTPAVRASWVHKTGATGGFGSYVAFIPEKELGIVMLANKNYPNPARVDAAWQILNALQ
# Assay: qHTS Inhibitors of AmpC Beta-Lactamase (assay with detergent); further: nearly all actives have a fitted effect of over 25% in size;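 on activity change, negative = inhibition: 0% = no-compound wells and -100% = no-enzyme wells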
# Conditions: AmpC hydrolysis of nitrocefin, absorbance 480 nm, 0.01% Triton; series mostly up to 114 µM; activity change, negative = inhibition: at the top concentration
# Experimental: NIH Molecular Libraries Probe Production Network [MLPCN] NIH Chemical Genomics Center [NCGC] Assay Provider: Professor Brian Shoichet, UCSF Assay Overview: This aggregation profiling approach exploits the sensitivity of aggregate formation to detergent. Inhibition of b-lactamase is measured in the presence and absence of 0.01% Triton X-100. This particular assay had the prescence of 0.01% Triton X-100. See Pubchem assay "Promiscuous and Specific Inhibitors of AmpC Beta-Lactamase (assay without detergent)" for related screen. Compounds that inhibit only in the absence of detergent are considered likely promiscuous aggregators. A screen of 1,030 compounds was performed in Brian Shoichet's lab in 96-well format. AmpC activity was measured by following the absorbance at 480 nm. Nitrocefin is a chromogenic substrate: while nitrocefin is yellow (lmax 390 nm), the product of its hydrolysis is red (lmax 486 nm, 17,000 M-1). AmpC beta lactamase was provided by Shoichet Lab, UCSF.
# Buffer: 20 mM phosphate buffer, pH 7.0 Triton X-100: No Detergent screen: 0.0001%, Detergent screen: 0.01%. Reagents/Controls: Buffer in columns 3 and 4 as negative control (no enzyme). 5.3 nM AmpC in columns 1, 2, 5-48. Titration of UCSF compound 9 control (from 10 mM, then 1:2) pin-transferred to column 2. Column 1 is neutral (100% activity). Assay Steps: Six uL of reagents were dispensed to 1536-well Greiner black clear bottom plates. Compounds and controls (23 nL) were transferred via Kalypsys PinTool. The plates were incubated for 15 min at room temperature, and then 2 uL of 800 uM solution of nitrocefin was added to start the reaction. The plates were immediately transferred to and read every 20 seconds for 4 min on ViewLux (Perkin-Elmer) High-throughput CCD imager using 480 nm absorbance protocol. During dispense, reagent bottles were kept submerged into 4 deg C water bath. Keywords: NIH Roadmap, MLSCN, MLI, MLSMR, qHTS, NCGC, AmpC Beta-Lactamase, Aggregation
# Potency means the concentration at half of the fitted maximal effect.
Compound,Potency,"activity change, negative = inhibition"
COc1cc(NC(=O)c2noc3c2CSc2ccccc2-3)cc(OC)c1OC,–,22.2%
Cc1ccc(C(=O)NCCSc2c(C)[nH]c3ccccc23)cc1C,–,9.55%
CCCCN(CC)CCCNC(=O)Cn1ncc2c([nH]c3ccc(C)cc32)c1=O,–,2.61%
CN1C(=O)/C(=C\c2cc(Br)cs2)c2ccccc21,–,-18.1%
O=C(Cn1c(=O)n(-c2ccc(F)cc2)c(=O)c2sccc21)Nc1cccc(C(F)(F)F)c1,–,0.688%
O=c1cc2nc(-c3ccccc3)nc(SCCOc3ccc(Cl)cc3)n2[nH]1,–,-0.807%
O=C(CC(NCc1cccnc1)C(=O)O)Nc1ccc(O)cc1 (stereo not given),–,18.5%
COc1ccc(C2CC(=O)N(Cc3ccccc3C)c3c2c(C)nn3-c2nc(C)cc(C)n2)c(OC)c1 (stereo not given),–,14.8%
COc1ccc(N2C(=O)CSC23C(=O)N(Cc2cccc(F)c2)c2ccccc23)cc1Cl (stereo not given),–,20.8%
CC(C)(C)c1cc(CN2CCN(CCC#N)CC2)cc(C(C)(C)C)c1O,35.5 µM (active),–
CCc1ccccc1NC(=O)Cn1c(=O)n(CC2CCC(C(=O)NCCc3ccccc3)CC2)c(=O)c2ccccc21 (stereo not given),–,-3.1%
CCOC(=O)c1ccc(N2C(=O)c3[nH]nc(-c4ccccc4)c3C2c2ccc(C(C)C)cc2)cc1 (stereo not given),–,2.4%
CCCN(CCC)CCNC(=O)c1ccc2c(c1)NC(=O)C(CS(=O)(=O)Cc1cccc(Br)c1)N2 (stereo not given),–,4.65%
CSc1ccccc1-c1nnc(NC(=O)c2ccc3c(c2)OCCO3)o1,–,5.64%
COc1ccc(/C=C/c2nc(C#N)c(NCc3ccc(F)cc3)o2)cc1OC,–,-1.11%
COc1ccc(CCNc2ncnc3onc(-c4ccc(Cl)cc4)c23)c(OC)c1,–,9.52%
CCC1=Nc2cc(C(=O)NCCCOC(C)C)ccc2Sc2ccc(C)cc21,–,-0.0613%
CC(C)C(=O)NC(=S)Nc1ccccc1F,–,-9.56%
COc1ccc(-c2nc3ccccc3s2)cc1NC(=O)COc1ccccc1C,–,1.82%
CNc1ccc(-c2nc(-c3ccco3)no2)cc1[N+](=O)[O-],–,-1.26%
CCCNC(=O)CCC(=O)N1Cc2ccccc2Oc2ncccc21,–,26.6%
O=C(Nc1ccc(S(=O)(=O)N2CCC(c3nc4ccccc4s3)CC2)cc1)c1ccccc1F,–,16.5%
Cc1ccc(Cl)cc1NC(=O)CSc1nc2ccccc2nc1Cc1ccccc1,–,21.3%

Compound,Potency,"activity change, negative = inhibition"
COc1ccc(OC)c(NC(=O)Cn2c(=O)n(Cc3ccccc3)c(=O)c3ccccc32)c1,–,5.51%
Cc1cccc(-n2ncc(C(=O)N3CCN(c4ccc(Cl)cc4)CC3)c2C2CCN(C(=O)OC(C)(C)C)CC2)c1,–,22.4%
COc1ccc(-c2cccc(NS(=O)(=O)c3cc(C)c(OC)c(C)c3C)c2)nn1,–,11.2%
COc1ccccc1-c1cc2nc(C)c(CCC(=O)NC3CCCCC3)c(C)n2n1,–,7.96%
Cc1cc2c(cc1S(=O)(=O)CCC(=O)Nc1ccc(OC(F)(F)F)cc1)OCC(=O)N2,–,24.8%
O=C(Cn1c(-c2cccs2)cc2ccccc21)NCCc1ccc(Cl)cc1,–,0.161%
Nc1ccc2nc3c(=O)[nH]c(=S)[nH]c3nc2c1,50.1 µM (active),–
COC(=O)CN1C(=O)CSc2ccc(S(=O)(=O)Nc3cc(C)ccc3C)cc21,–,-2.29%
COc1ccc2c(c1)c(=O)c(C(=O)c1ccccc1)cn2CC(=O)Nc1ccc2c(c1)OCCO2,–,-6.8%
COc1ccc(-c2cc(C(F)(F)F)n3nc(-c4ccccc4)cc3n2)cc1OC,–,0.338%
COc1ccc(-c2nc3sc(CCNS(=O)(=O)c4ccc(F)c(C)c4)c(C)n3n2)cc1,–,1.12%
COc1cc(NC(=O)Cn2c(=O)n(Cc3ccco3)c(=O)c3oc4ccccc4c32)cc(OC)c1,–,-0.207%
COc1ccccc1C(=O)Nc1c(C(=O)Nc2ccc(C)cc2)oc2ccccc12,–,-6.46%
COCCCNC(=O)c1ccc(NC(=O)c2nsc3ccccc23)cc1,–,1.67%
CCOc1ccc(/C=C(\C#N)c2nc3ccccc3c(=O)[nH]2)cc1OC,–,-3.18%
O=C(CSc1nccn1-c1ccc(F)cc1)Nc1cccc2ccccc12,–,0.247%
Cc1oc2c(c1C(=O)Nc1ccc(F)c(F)c1)C1=NCCN1C=N2,–,29.2%
O=C(CCc1ccccc1)NCc1ccc2c(c1)CCN2C(=O)c1ccccc1,–,3.58%
Cc1ccc(N(C(=O)CNC(=O)c2ccco2)C(C(=O)NC2CCCC2)c2ccncc2)cc1 (stereo not given),14.1 µM (active),–
Cc1ccc(S(=O)(=O)c2c(Nc3cccc(Cl)c3)sc(C(=O)c3ccc4c(c3)OCO4)c2N)cc1,–,28.1%
Cn1c2cc(B(O)O)sc2c2cnn(Cc3ccccc3F)c(=O)c21,2.82 µM (active),–
CCOC(=O)c1ccc(N2C(=O)c3n[nH]c(C)c3C2c2ccc(O)c(OC)c2)cc1 (stereo not given),–,0.532%
CCOC(=O)c1ccc(NC(=O)CCS(=O)(=O)c2ccc(C)cc2)cc1,–,-5.95%

Compound,Potency,"activity change, negative = inhibition"
CCC(CC)c1nn2cc(-c3ccccc3)nc2s1,–,6.01%
Cc1c(NC(=O)Nc2ccc(F)c(Cl)c2)c(=O)n(-c2ccccc2)n1C,–,10.1%
Cc1ccc(-n2c3nc(=O)[nH]c(=O)c-3cc3c(Cl)cccc32)cc1,–,17.3%
CC1CCCN(Cc2c(O)ccc3c(=O)c(Oc4ccc(C(C)(C)C)cc4)c(C(F)(F)F)oc23)C1 (stereo not given),–,-1.79%
CCOc1ccc(-c2n[nH]c3c2C(c2ccccc2OC)N(c2ccc(Br)cc2)C3=O)cc1 (stereo not given),–,-2.45%
CCCN(C(=O)Cn1cc(S(=O)(=O)N2CCN(c3ccccc3F)CC2)c2ccccc2c1=O)c1cccc(C)c1,–,15.1%
CCOc1ccc(CNC(=O)CCc2c(C)nn(-c3ccc(N4CCCCC4)nn3)c2C)cc1,–,21.5%
CC(C)(C)c1ccc(S(=O)(=O)N2CCN(C(=O)c3cc(-c4ccc(Br)cc4)n[nH]3)CC2)cc1,–,9.24%
COc1ccc(C(=O)ON=C2c3ccccc3-c3ccccc32)cc1OC,–,-7.74%
CSc1nc(=O)c2c(n1C)NC(=O)CC2c1ccccc1OC(C)C (stereo not given),–,5.75%
O=P(O)(CN1CCCCCC1)C1Cc2ccccc2C1,50.1 µM (active),–
CSc1ccc(CCNC(=O)c2cc(C)nc3c2c(C)nn3-c2cccc(F)c2)cc1,–,0.607%
O=S(=O)(NCC(c1ccccc1)N1CCc2ccccc21)c1ccccc1 (stereo not given),–,-1.77%
CCn1c(CN2CCC(C)CC2)nc2cc(NC(=O)c3ccccc3[N+](=O)[O-])ccc21,–,22.8%
CCOC(=O)c1c(S(=O)(=O)N2CCC(C(=O)NCc3ccccc3OC)CC2)c(C)n(C)c1C,–,6.8%
Cn1c(=O)sc2cc(NS(=O)(=O)c3ccc(C(C)(C)C)cc3)ccc21,–,23.6%
CCOc1ccc(C(NC(=O)c2cc(OC)c(OC)c(OC)c2)c2cc(Cl)c3cccnc3c2O)cc1 (stereo not given),–,-6.18%
Cc1oc2ncn(CC(C)C)c(=O)c2c1C(=O)N1CCN(c2ccccc2F)CC1,–,13.4%
COc1ccc(-c2nc(C)c(CCNC(=O)c3ccc(C(F)(F)F)cc3)s2)cc1OC,–,5.88%
CC1CCCN(S(=O)(=O)c2ccc3[nH]c(=O)cc(C(=O)NCCc4ccc(Cl)cc4)c3c2)C1 (stereo not given),–,7.12%
CCOc1cccc(NC(=O)CSc2ncc(-c3ccc(Cl)cc3)[nH]2)c1,–,14.7%
CC(=O)c1cccc(NC(=O)CSc2nc3c(c(=O)[nH]2)CCC3)c1,–,-2.77%
CN1C(=O)/C(=N/OC(=O)c2ccccc2Br)c2ccccc21,35.5 µM (active),–

Compound,Potency,"activity change, negative = inhibition"
CC1CCC(N2CC(=O)N(CCC3=CCCCC3)C(c3ccc(F)cc3)C2=O)CC1 (stereo not given),–,8.65%
CCCn1c(=N)c(C(=O)NCc2ccccc2)cc2c(=O)n3cccc(C)c3nc21,–,6.68%
O=C(c1cccs1)c1cn(CCOc2ccc(Cl)cc2)c2ccccc12,–,-3.12%
CCCCN1CC(c2nc3ccccc3n2CCCCOc2ccc(C)cc2C)CC1=O (stereo not given),–,20.3%
N#Cc1cccc(CN2CCC(=O)N(CCO)CC2)c1,–,-1.68%
Cn1c(=O)nc2n(-c3ccc(Br)cc3)c3cccc(Cl)c3cc-2c1=O,–,3.23%
Cc1oc2ncnc(N3CCOCC3)c2c1C(=O)NCCc1ccccc1,–,18.8%
CC(C)c1cc(CN2CCOCC2)cc(C(C)C)c1O,–,1.24%
CCOC(=O)c1c(C)oc2nc(C)nc(N3CCN(c4ccc(OC)cc4)CC3)c12,–,13.8%
CCN(CCCNC(=O)c1ccc(Sc2ccc(C)cc2)c(NC(C)=O)c1)c1cccc(C)c1,–,11%
O=C(Nc1ccc2nc(SCCOc3ccccc3)sc2c1)c1ccco1,–,13.9%
CCOC(=O)c1c(CNCc2ccccc2F)c2sc(C)cc2n1C,–,-3.41%
COCCn1c(CCC(=O)Nc2cc(C)ccc2C)nc2cccnc21,–,17.5%
COc1ccccc1NC(=O)COC(=O)COc1ccccc1F,–,4.46%
Cc1ccc2c(=O)c(C(=O)c3ccc(Cl)cc3)cn(CC(=O)NC3CCCCC3)c2n1,–,18.9%
Cc1nn(Cc2ccc(F)cc2)c(C)c1NC(=O)c1cc(CC(C)C)on1,–,-7.87%
Cc1ccccc1C(=O)O,–,-5.95%
CC(C)(C)NC(=O)C(c1ccncc1)N(C(=O)CNC(=O)c1ccco1)c1ccc2c(c1)OCO2 (stereo not given),–,-14.3%
Cc1ccccc1OCc1ccc(-c2nc(C#N)c(N3CCCCC3)o2)o1,–,0.568%
Cc1cccc(NC(=O)Cn2c(C(F)(F)F)nc3ccccc32)c1C,–,5.01%
Cc1ccc(-c2cnc(NCc3ccc(C(C)C)cc3)n2C)cc1,–,1.02%
